Source: PubChem BioAssay
Shown is part of a subset that was picked to be rich in hits.
MgrA-DNA mod – S. aureus MgrA-DNA binding modulation; inhibition, % (concentration not given with the values); hit rate 0.13% among 84,000; AID 602314; fluorescence polarization; in the data active means inhibition above about 30%, passing the limit was not always enough;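 further: 0% = protein plus DNA without compound and 100% = DNA alone without protein; higher means less MgrA bound to DNA so lower polarization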
Numbers without * were called inactive.

What do the screens show for `Cc1ccc(C(O)(C(F)(F)F)C(F)(F)F)o1`?
MgrA-DNA mod: 3

Results for O=C(NCCCO)Nc1ccc2nc(-c3ccco3)c(-c3ccco3)nc2c1 ?
MgrA-DNA mod: 77*

What do the screens show for `Cc1ccc(S(=O)(=O)NCC(=O)O)c2nsnc12`?
MgrA-DNA mod: -3

Results for CCCc1c(C)[nH]c2ccc(C(=O)O)cc2c1=S ?
MgrA-DNA mod: 54*

Results for CC(=O)OCC1OC(OC(C)=O)C(NC(=O)C(C)C)C(OC(C)=O)C1OC(C)=O (stereo unspecified) ?
MgrA-DNA mod: 3

Results for c1ccc(Nc2cccc3nccnc23)cc1 ?
MgrA-DNA mod: -1

Results for CCOc1ccc2nc3c(=O)[nH]c(=O)[nH]c3nc2c1 ?
MgrA-DNA mod: 43

Results for COc1cc(/C=C2\C(=O)NC(=S)N(c3ccc(Cl)cc3)C2=O)c([N+](=O)[O-])cc1OC ?
MgrA-DNA mod: 9

Results for Cc1ccc(C)n1C(CC(=O)O)c1ccc(F)cc1 (stereo unspecified) ?
MgrA-DNA mod: 31

What do the screens show for `O=C(Oc1ccccc1)c1ccco1`?
MgrA-DNA mod: -1

How did CCOc1ccc(NC2=CC(=O)C=CC2=O)cc1 do in these assays?
MgrA-DNA mod: 56*

Results for CN1CCN(C(=O)c2cc3c(n(-c4ccccc4)c2=O)CCCC3=O)CC1 ?
MgrA-DNA mod: -1

Results for COC(=O)CCC(=O)Nc1ccc(Oc2ccccc2)cc1 ?
MgrA-DNA mod: -2

Results for COc1ccc(C2=NN(CN3C(=O)C(=O)c4cc(Br)ccc43)C(c3cccc([N+](=O)[O-])c3)C2)cc1 (stereo unspecified) ?
MgrA-DNA mod: -2

What do the screens show for `Cc1ccc(/C=C2\CC/C(=C\c3ccc(C)o3)C2=O)o1`?
MgrA-DNA mod: 23

What do the screens show for `CC1=NN(c2cccc(C(=O)O)c2)C(=O)/C1=C\c1ccc(-c2ccc(Cl)c(C(=O)O)c2)o1`?
MgrA-DNA mod: 8

Results for CC1(C)CC(=O)C2=C(C1)NC1=C(C(=O)CC(C)(C)C1)C2c1cccs1 ?
MgrA-DNA mod: 3

How did CC(Sc1nnnn1-c1ccccc1)C(=O)O (stereo unspecified) do in these assays?
MgrA-DNA mod: -3

How did Cc1ccc(C)n1-c1sccc1C(=O)CC#N do in these assays?
MgrA-DNA mod: 4

Results for O=C(/C=C/c1ccccc1)Nc1nc2c(s1)CCCC2 ?
MgrA-DNA mod: 0

Results for Fc1cccc(F)c1/C=N/n1cnnc1 ?
MgrA-DNA mod: 0

Results for Cc1ccn2cc(C(=O)O)nc2c1 ?
MgrA-DNA mod: -2

Results for O=C1C=CC(=O)C(c2ccc(C(=O)O)cc2)=C1 ?
MgrA-DNA mod: 83*

How did CCN1C(=O)CC(c2ccc(OC)cc2)Sc2ccccc21 (stereo unspecified) do in these assays?
MgrA-DNA mod: -2

Results for CC(C)c1ccc(C2C(C#N)=C(N)C(C#N)(C#N)C3=CCN(C)CC32)cc1 (stereo unspecified) ?
MgrA-DNA mod: 9

How did CN(C)Cc1cc(O)c(CN(C)C)cc1O do in these assays?
MgrA-DNA mod: 55*

How did N#C/C(=C\C=C\c1ccco1)C(N)=S do in these assays?
MgrA-DNA mod: 100*

What do the screens show for `Cc1ccc(S(=O)(=O)N=S(C)(C)=O)cc1`?
MgrA-DNA mod: -2

What do the screens show for `Cc1ccc(C)n1-c1ccc(C(=O)O)cc1`?
MgrA-DNA mod: 100*

How did Cc1ccc2c(c1C)NC(C(=O)O)C1CC=CC21 (stereo unspecified) do in these assays?
MgrA-DNA mod: 64*

How did COc1cccc(/C=C2/SC(=Nc3cc(C)cc(C)c3)NC2=O)c1O do in these assays?
MgrA-DNA mod: 0

Results for CN(C)/C=C1\CSc2ccc(F)cc2C1=O ?
MgrA-DNA mod: 6

How did COc1ccc(C2C(C#N)=C(N)Oc3c2ccc2cccnc32)cc1 (stereo unspecified) do in these assays?
MgrA-DNA mod: 2

Results for CN(C)c1ccc(C2N=C(c3ccccc3)NO2)cc1 (stereo unspecified) ?
MgrA-DNA mod: -5

Results for O=C(Nc1nc2c(s1)CCCC2)c1ccncc1 ?
MgrA-DNA mod: 42*

How did c1ccc(CSc2nnnn2-c2ccccc2)cc1 do in these assays?
MgrA-DNA mod: 11

How did CC(C)(C)C1(C)OC(=O)C(=Cc2ccc(Br)o2)C(=O)O1 (stereo unspecified) do in these assays?
MgrA-DNA mod: 20

What do the screens show for `COc1cccc(NC(=S)Nc2ccc(N(C)C)cc2)c1`?
MgrA-DNA mod: -2

Results for CC(C(=O)O)N1C(=O)/C(=C/c2ccco2)SC1=S (stereo unspecified) ?
MgrA-DNA mod: 38

How did O=C(NCCSCc1ccco1)Nc1cc(Cl)cc(Cl)c1 do in these assays?
MgrA-DNA mod: 0

Results for COC(=O)C(N=Cc1ccccc1)c1ccccc1 (stereo unspecified) ?
MgrA-DNA mod: 0

Results for CC1=NN(c2cccc(C(=O)O)c2)C(=O)/C1=C\c1ccc(-c2cc([N+](=O)[O-])ccc2C)o1 ?
MgrA-DNA mod: 2

How did COc1cc(/C=C2/SC(=Nc3ccccc3)NC2=O)cc(OC)c1OC do in these assays?
MgrA-DNA mod: 0

Results for CC(=O)Oc1ccccc1C(=O)NC(C)(C)C ?
MgrA-DNA mod: -3
